Active and inactive are the calls of the source. The call rests on the fitted dose curve; in most records, active means well fitted curve in the direction sought with a large enough effect in the repeat runs; inconclusive means weak or mixed curves; inactive means flat fitted curve, though single readings scatter.

The test is described as follows: qHTS assay to test for compound auto fluorescence at 590 nm (red) in HepG2 cell free culture (AID 720684). Conditions: cell-free medium autofluorescence, red 540/590 nm; series mostly up to 91.3 µM. The text has this:
U.S. Tox21 Program National Center for Advancing Translational Sciences [NCATS] NIH Chemical Genomics Center [NCGC] U.S. Environmental Protection Agency [EPA] National Institutes of Environmental Health Sciences [NIEHS] National Toxicology Program [NTP] U.S. Food and Drug Administration [FDA] Tox21 Assay Overview: Compound auto fluorescence often interferes with screening of the compound library against various biological targets and signaling pathways. Some of these compounds may have fluorophoric properties. Such properties may interfere with the assay outputs resulting in false positives and/or negatives. To decrease such complications and ensure the compound activities are relevant in terms of biological response, the Tox21 10K compound library was screened for auto fluorescence. From the fluorophores used as reporter signals in our screening assays, the auto fluorescence equivalencies of compounds against three fluorophores have been evaluated: Triamterene, Fluorescein and Rose Bengal sodium for blue, green and red fluorescence, respectively. The fluorescence intensities were measured using Excitation/Emission wavelengths at 405/460nm, 485/535nm and 540/590nm for blue, green and red labels, respectively. This assay includes the red fluorescence data.
Tox21 Assay Protocol Summary: 5 uL of culture medium (MEM containing 10% FBS) per well was dispensed into black wall/clear bottom 1536-well plates using a Multidrop Combi Dispenser (ThermoFisher Scientific, Waltham, MA). After 23 nL compound or DMSO vehicle was transferred into assay plate by a pintool work station (Kalypsys, San Diego, CA), fluorescence intensities in the assay plates were measured by an Envision (PerkinElmer, Shelton, CT) plate reader using three labels for measuring blue, green and red fluorescence at […] 460, 535 and 590nm respectively.
Consider `CNC(=O)Oc1ccccc1C(C)C`, for which the call was inactive.
On to `CC(C)(C)C(=O)Cl`, for which the result was inactive.
Consider `Cc1ccc(-c2nc3ccc(C)cn3c2CC(=O)N(C)C)cc1`, for which the compound was classed as inactive.
With `CC[C@@H](CO)NC(=O)[C@@H]1C=C2c3cccc4[nH]cc(c34)C[C@H]2N(C)C1`, the compound was classed as inactive.
Next, `CCOC(=O)C(Cl)Cc1cc(-n2nc(C)n(C(F)F)c2=O)c(F)cc1Cl` (stereo not given): “inactive”; `COc1cc(CCN)cc(OC)c1OC`: “inactive”; `CCN(CCO)CCO`: “inactive”.
`N#CN=C1SCCN1Cc1ccc(Cl)nc1`: the outcome was inactive.
As to `O=C(Cl)C(Cl)Cl`, the compound was called inactive.
As to `C/C=C/CC#N`, the outcome was inactive.
With `Nc1c(Cl)c(F)nc(OCC(=O)O)c1Cl` the entry was “inactive”; with `N=C(N)[Se]`, “inactive”; with `N#CN`, “inactive”.
As for `CC[C@H](O)C(C[C@H](C)N(C)C)(c1ccccc1)c1ccccc1`, the compound was classed as inactive.
For the compound `COc1cccc(C=O)c1`, the call was inactive.
With `c1cncc([C@@H]2CCCCN2)c1` the entry was “inactive”; with `CN1COCN(Cc2cnc(Cl)s2)/C1=N\[N+](=O)[O-]`, “inactive”.
Next, `ClC1=C(Cl)C2(Cl)C(CBr)CC1(Cl)C2(Cl)Cl` (stereo not given): “inactive”.
In the case of `C#CC(C)(C)O`, the call was inactive.
With `O=C(NC(O)C(Cl)(Cl)Cl)NC(O)C(Cl)(Cl)Cl` (stereo not given) the entry was “inactive”; with `O=C(NC(=O)c1c(F)cccc1F)Nc1cc(Cl)c(F)c(Cl)c1F`, “inactive”.
With `O=C(O)CBr` the entry was “inactive”; with `NC(=O)OCCCc1ccccc1`, “inactive”; with `CC1N=C(N)OC1c1ccccc1` (stereo not given), “inactive”.
On to `CCCCCCC(=O)CCCCCC/C=C/C[C@@H](O)[C@H](O)[C@@](N)(CO)C(=O)O`, for which the call was inactive.
As to `CC[C@H](N)c1ccccc1`, the outcome was inactive.
Regarding `CCCC(C)(COC(N)=O)COC(N)=O`, the result was inactive.
Next, `C#CCOC(=O)/C=C(C)/C=C/CC(C)CCCC(C)C` (stereo not given): “inactive”; `C[N+]1(C)CCCCC1`: “inactive”.
With `Cn1c(N)nc2c3cccnc3ccc21` the entry was “inactive”; with `COC(=O)[C@@H](N)CCCN/C(N)=N/[N+](=O)[O-]`, “inactive”.
Regarding `O=C/C=C/c1ccco1`, the compound was called inactive.
Regarding `C=CC=O`, the call was inactive.
Next, `O=C(Cl)/C=C/C(=O)Cl`: “inactive”; `O=C(Cl)c1ccccc1`: “inactive”.
With `C=CC1(C)OC(=O)N(c2cc(Cl)cc(Cl)c2)C1=O` (stereo not given) the entry was “inactive”; with `CCCCCCCCBr`, “inactive”.
Next, `CN(C)CCN(C)C`: “inactive”; `Cn1c(CCCC(=O)O)nc2cc(N(CCCl)CCCl)ccc21`: “inactive”; `CN(C)C1CCCCC1`: “inactive”.
